IL1B secr inh = inflammasome signaling inhibition, IL-1 beta readout; 360,000 tested, 4.7% active; activity change, % at 57.5 µM; THP-1 LPS/ATP IL-1B secretion, AlphaLISA, 16 h; hits give low values; in the data active = activity change below about -50%; inconclusive = mostly about -30% to -49%
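Secreted IL-1B measured by AlphaLISA bead assay after 16 h compound exposure of THP-1 cells; compounds (final up to 57.5 uM) added 1 h before LPS (250 ng/mL) and ATP (1.25 mM) stimulation; lower signal means less secretion.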
Gal4-VP16 FLuc = inhibits Gal4-VP16 luciferase reporter, ROR gamma counter-screen; Potency, µM (top dose mostly 53.6 µM), inactives show top-dose activity, negative = inhibition, most hits filed as inhibitors; Drosophila S2 Gal4-VP16 UAS-luciferase, luminescence, 20 h; 310,000 tested, 3.5% active; AID 2546;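 also: Gal4-VP16 expression switched on by copper sulfate through the metallothionein promoter; potency is read from the fitted curve at half-maximal effect; nearly all actives have a fitted effect of over 50% in size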
ELG1 DNA repair = blocks ELG1-dependent DNA repair in HEK293T cells; AID 504467; HEK293T ELG1-luciferase reporter, luminescence, 16 h; DNA damage induced by 5-fluorouridine; Potency, µM (titrated, usually from 46.1 µM), for inactives: at the top dose activity change, negative = inhibition, actives largely listed as inhibitors; 330,000 tested, 2.3% active; also: potency is read from the fitted curve at half-maximal effect; nearly all actives have a fitted effect of over 55% in size
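Luminescence from the luciferase reporter, measured 30 min after ONE-Glo reagent at room temperature, was the read-out. Beforehand, 2,000 cells per well were exposed for 16 hr at 37 °C to 5-fluorouridine together with compound or vehicle.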
TDP1 cell CPT = DT40-hTDP1 cell growth loss with CPT; chicken DT40 Tdp1-/-;hTDP1 cells + 20 nM CPT, ATP luminescence, 48 h; 420,000 tested, 12% active; Potency, µM (top dose mostly 46.2 µM), for inactives: at the top dose activity change, negative = growth inhibition, hits mostly inhibitors; also: potency is read from the fitted curve at half-maximal effect; nearly all actives have a fitted effect of over 55% in size
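Chicken DT40 Tdp1-/- cells stably complemented with human TDP1 were seeded at 400 cells/well in medium containing 20 nM camptothecin, exposed to pin-transferred compounds, and grown at 37 °C for at least 48 hr. Viability was read as ATP luminescence.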
DT40 TDP1 no CPT = qHTS for Inhibitors of human tyrosyl-DNA phosphodiesterase 1 (TDP1): qHTS in cells in absence of CPT. DT40 Tdp1-/- hTDP1 cells, no CPT, ATP luminescence, 48 h. Potency, µM (titrated, usually from 46.2 µM), for inactives: at the top dose activity change, negative = growth inhibition, hits mostly inhibitors. 420,000 tested, 15% active. AID 686978, 2013; also: potency is read from the fitted curve at half-maximal effect; nearly all actives have a fitted effect of over 55% in size
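Growth of hTDP1-complemented DT40 Tdp1-knockout cells is measured by ATP luminescence after at least 48 hr compound exposure at 37 °C, with DMSO substituting for the 20 nM CPT used in the parallel screen.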
RORgamma inh = blocks mouse ROR gamma transcriptional activity. P51450. Potency, µM (top dose mostly 53.6 µM), for inactives: top-dose activity change, negative = inhibition, hits mostly inhibitors. 310,000 tested, 5.4% active. Drosophila S2 Gal4-RORgamma UAS-luciferase reporter, 20 h; also: potency is read from the fitted curve at half-maximal effect; nearly all actives have a fitted effect of over 60% in size
Target sequence (P51450 whole entry, looked up, the tested form may be a part): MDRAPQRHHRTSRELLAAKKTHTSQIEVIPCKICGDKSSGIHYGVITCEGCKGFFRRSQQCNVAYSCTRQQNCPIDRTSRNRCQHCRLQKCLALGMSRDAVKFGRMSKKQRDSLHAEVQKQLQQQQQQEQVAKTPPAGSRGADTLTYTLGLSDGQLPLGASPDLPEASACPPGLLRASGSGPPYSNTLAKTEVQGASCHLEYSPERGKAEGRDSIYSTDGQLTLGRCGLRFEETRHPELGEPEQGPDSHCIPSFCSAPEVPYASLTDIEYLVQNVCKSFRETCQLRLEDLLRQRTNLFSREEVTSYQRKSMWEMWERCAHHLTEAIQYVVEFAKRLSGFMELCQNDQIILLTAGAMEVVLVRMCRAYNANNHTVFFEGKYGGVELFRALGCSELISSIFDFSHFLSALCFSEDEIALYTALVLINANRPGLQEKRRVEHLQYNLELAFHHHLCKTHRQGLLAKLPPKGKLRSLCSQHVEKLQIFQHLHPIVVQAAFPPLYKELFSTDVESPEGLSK
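Compounds are pin-transferred onto Drosophila Schneider cells expressing a copper-inducible Gal4–ROR gamma transactivation domain fusion. After 1 hr, copper sulfate is added to 700 uM final; luciferase is read 20 hr later.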
Numbers without * were called inactive; i = inactive; u = inconclusive; x = not tested or not shown; ! = a repeat was not active. Rows were chosen to be rich in hits. Some 21% of all compounds tested hit in one or more screens of this group. Unless noted, calls follow the shape of the dose curve; as a rule, active = well fitted curve in the direction sought with a large enough effect; inconclusive = small, poorly fitted or top-dose-only effect, or another doubt; inactive = no such curve, though single readings can be large; an effect the other way counts as inactive or inconclusive. % is scaled to controls: 0 for no effect and ±100 for the full control effect.

SMILES	IL1B secr inh	Gal4-VP16 FLuc	ELG1 DNA repair	TDP1 cell CPT	DT40 TDP1 no CPT	RORgamma inh
CC1=NOC(=O)/C1=C/c1ccc2c(c1)OCO2	-13	-12%	u	9.2µM*	u	1%
CC1(C(=O)NS(=O)(=O)c2ccc(F)cc2F)CCN1C(=O)C1(c2ccc(Cl)cc2)CCC1 (stereo unspecified)	31	x	x	-34%	-18%	x
Cc1ccc(S(=O)(=O)N2[C@@H](Cc3ccccc3)CO[C@H]2CC(=O)c2ccc(F)cc2)cc1	-14	x	x	23µM*	u	x
COC(=O)[C@]12CCCCC=C1N(CCC1=CCCCC1)C(=O)[C@H](CC(=O)N1CCN(C(=O)c3ccco3)CC1)C2	-15	x	x	u	26µM*	x
CCC(=O)N1CCc2cc(S(=O)(=O)CCC(=O)NCc3ccc(F)cc3)ccc21	x	x	x	6.5µM*	3.3µM*	x
CC(C)(C)N1CC(c2nc3ccccc3n2Cc2ccccc2)CC1=O (stereo unspecified)	-3	13%	u	-18%	u	-9%
CCC(C)n1c(SCC(=O)N(CC)c2c(N)n(Cc3ccccc3)c(=O)[nH]c2=O)nc2ccccc2c1=O (stereo unspecified)	0	x	x	-26%	-13%	x
COc1ccc(NC(=O)Cn2c(SCc3ccc(C)cc3)nc3cccnc32)c(OC)c1	x	x	x	15µM*	u	x
CCOC(=O)N1CCN(C(=O)CCSc2ccc(C)cc2)CC1	-5	29%	u	23µM*	23µM*	-28%
CCCCCCC(=O)Nc1nc(C)c(-c2csc(Nc3ccc(Cl)cc3)n2)s1	7	-4%	-24%	2.3µM*	4.6µM*	-29%
COc1cccc(/C=C2\CCC(C3CCCC3)C2=O)c1OC (stereo unspecified)	45	-5%	u	u	u	-19%
CC(=C/C(=O)O)/C=C/c1ccc(Cl)o1	21	u	4%	-24%	-15%	-9%
CCCCCCN(C(=O)CCCCCN1C(=O)NC(C2CCCCC2)C(C(=O)OCc2ccccc2)=C1C)C(C(=O)NCCCC)c1ccc(OCC(=O)OC)c(C(=O)OC)c1 (stereo unspecified)	x	-18%	x	x	x	-3%
Cc1ccc(Cn2cc(C(=O)c3ccc4c(c3)OCO4)c(=O)c3cc(C)ccc32)cc1	x	x	x	u	23µM*	x
O=C(Cc1ccc(OCc2ccccc2)cc1)NCc1ccc2c(c1)OCO2	43	x	x	u	7.3µM*	x
Cc1cccc2nc(-c3ccco3)c(Nc3ccccc3)n12	22	4%	u	u	u	-23%
CC1(OC(=O)CCc2ccccc2)C(=O)C=C2C=C(c3ccc(C#N)cc3)N(CCN3CCOCC3)C=C2C1=O (stereo unspecified)	29	6%	4%	-4%	-2%	6%
Cc1ccc(Nc2nc(C)c(CCC(C)C)c(=O)[nH]2)cc1	-13	6%	22%	u	18µM*	26%
O=C(O)c1ccc(Nc2nc3ccccc3nc2NS(=O)(=O)c2cccs2)cc1	4	-15%	5%	-12%	15%	8%
CCOc1ccc(NC(=O)COc2cccc3cccnc23)cc1S(=O)(=O)N1CCCC1	-27	x	x	u	15µM*	x
COc1ccc(CCCNC(=O)C2(C)Cc3c(-c4ccc(NC(C)=O)cc4)ccnc3O2)cc1 (stereo unspecified)	u	x	x	23µM*	26µM*	x
CCOC(=O)c1ccc(NS(=O)(=O)c2cc(Br)cc3c2N(C(C)=O)C(C)C3)cc1 (stereo unspecified)	x	x	x	9.2µM*	8.2µM*	x
C/C=C\C(=O)Nc1cccc(C2=NOC3(C2)C[C@@H](C(N)=O)N(C(=O)CC(c2ccccc2)c2ccccc2)C3)c1 (stereo partly specified)	-23	7%	u	u	16µM*	u
Cc1cc(NC(=O)CSc2nnc(CNc3ccc(F)cc3)n2C2CCCCC2)no1	-9	-9%	u	10µM*	u	22%
Cc1nn(CC(=O)OCC(=O)NC(C)c2ccccc2)c(C)c1[N+](=O)[O-] (stereo unspecified)	0	4%	u	-23%	-26%	8%
SMILES	IL1B secr inh	Gal4-VP16 FLuc	ELG1 DNA repair	TDP1 cell CPT	DT40 TDP1 no CPT	RORgamma inh
Cc1ccc2c(c1)C1CN(C)CCC1N2C(=S)NC(=O)c1ccc(Cl)cc1Cl (stereo unspecified)	3	0.89µM*	-10%	u	u	0.28µM*
Cc1cc(NC(=O)COc2ccc3c(C)c(C)c(=O)oc3c2)no1	-7	x	x	0%	8%	x
Cc1cccc(N2CCN(C(=O)CCN3C(=O)C4C5C=CC(C5)C4C3=O)CC2C)c1 (stereo unspecified)	-7	-3%	-18%	-29%	26µM*	8%
Cn1c(=O)c2cc(NC(=O)CCc3ccccc3)ccc2n1Cc1cccc(C(F)(F)F)c1	9	x	x	16µM*	13µM*	x
COc1ccc(CNc2nc(-c3c(C)noc3C)nc3ccccc23)c(OC)c1	x	8%	x	u	u	12%
Cc1ccc(SC(=O)c2c(C)noc2-c2cc(C)on2)cc1	-65*	u	-2%	18µM*	9.2µM*	u
COC(=O)N/N=C/c1cc(Cl)cc(Cl)c1OCc1ccccc1F	13	-4%	-16%	u	18µM*	3%
CC(C)(C)c1ccc(C(=O)NC2(C(F)(F)F)NC(=O)N(CCc3ccccc3)C2=O)cc1 (stereo unspecified)	x	x	x	21µM*	23µM*	x
O=C(CN1C(=O)CNC1=O)Nc1cc(Cl)cc(Cl)c1	-16	x	8%	17%	11%	x
O=C1OCC/C1=C\c1ccc2c(c1)OCO2	-8	27%	u	9%	-25%	3%
C=C(C)COc1ccc(-c2[nH]ncc2-c2ccc(Br)cc2)c(O)c1	-100*	10µM*	u	4.6µM*	5.2µM*	7.9µM*
Cc1ccc(OCc2cc(C(=O)N3CCN(C4CCCC4)CC3)no2)cc1C	i	-14%	u	-25%	-24%	11%
Cc1ccc(CNC(=O)/C=C/[C@H]2O[C@@H](n3cc(C)c(=O)[nH]c3=O)C[C@@H]2O)o1	-1	x	x	2%	2%	x
Cc1ccccc1C(=O)OCCN1CCOCC1	8	-8%	u	-1%	-20%	15%
CCC1=C(c2ccc(C)cc2)S(=O)(=O)N=C1N1CCC(C(=O)Nc2ccccc2C(=O)OC)CC1	x	x	x	u	18µM*	x
COC(=O)C1CCN(C(=O)c2sc3nc(-c4ccccc4)cn3c2C)CC1	29	4%	12%	-13%	-23%	22%
CCOc1ccc(S(=O)(=O)NCc2ccncc2)cc1NC(=O)c1ccccc1	-9	x	4.1µM*	3.7µM*	1.2µM*	x

Bioassay records as filed in PubChem.
